Test [1] is described as follows: qHTS of pediatric cancer cell lines to identify multiple opportunities for drug repurposing: Primary screen for SJ-GBM2 cells (AID 1347091). Note: potency is the fitted concentration of half-maximal effect. In outline:
(§1)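 Viability measured as metabolically active cells via CellTiter-Glo luminescence following 48 hours of compound exposure, 11-point dilutions in confirmatory testing. 500-1,000 cells/well plated 5 hours before dosing; controls were DMSO and 2.3 µM bortezomib.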
On the technique in general: Quantitative high-throughput screening tests each substance at several concentrations.

Test [2] in a line: qHTS of pediatric cancer cell lines to identify multiple opportunities for drug repurposing: Primary screen for A673 cells (AID 1347092). Note: nearly all actives have a fitted effect of over 45% in size. Note: potency is the fitted concentration of half-maximal effect. In outline:
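A673 cells (500-1,000 cells/well in growth media) were pre-incubated 5 h at 37 degrees C, then exposed to compounds for 48 h. Viability was read as CellTiter-Glo luminescence; concentration-response curves came directly from the primary screen.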

Test [3] can be described thus: qHTS of pediatric cancer cell lines to identify multiple opportunities for drug repurposing: Primary screen for SK-N-MC cells (AID 1347093). Note: potency is the fitted concentration of half-maximal effect. In short, it runs like this: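 Metabolically active cells were quantified by ATP-dependent luminescence (CellTiter-Glo, 15 min at room temperature) following 48 h treatment. Cells had been plated at 500-1,000 per well and settled for 5 h beforehand.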

Test [4] in a line: qHTS of pediatric cancer cell lines to identify multiple opportunities for drug repurposing: Primary screen for BT-37 cells (AID 1347094). Note: potency is the fitted concentration of half-maximal effect. In short, it runs like this:
(§2)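 Phenotypic viability qHTS, 48 h compound exposure, CellTiter-Glo luminescence read-out; multi-concentration dosing so that potency and efficacy derive directly from the primary screen's curves.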

The nature of test [5]: qHTS of pediatric cancer cell lines to identify multiple opportunities for drug repurposing: Primary screen for Saos-2 cells (AID 1347097). Note: nearly all actives have a fitted effect of over 40% in size. Note: potency is the fitted concentration of half-maximal effect. In short, it runs like this: as §2
Test [6] in a line: qHTS of pediatric cancer cell lines to identify multiple opportunities for drug repurposing: Primary screen for SK-N-SH cells (AID 1347098). Note: nearly all actives have a fitted effect of over 65% in size. Note: potency is the fitted concentration of half-maximal effect. In short, it runs like this:
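Cells (500-1,000/well) rested 5 h, then received compounds for 48 h; metabolically active cells were measured by CellTiter-Glo luminescence. Final concentrations spanned up to 46 µM (MIPE, 11-point) or 0.59 nM-46 µM (NPC, 8-point) in primary screens, 11-point in follow-ups.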

Test [7] can be described thus: qHTS of pediatric cancer cell lines to identify multiple opportunities for drug repurposing: Primary screen for NB-EBc1 cells (AID 1347095). In outline:
as §2

Test [8] can be described thus: qHTS of pediatric cancer cell lines to identify multiple opportunities for drug repurposing: Primary screen for U-2 OS cells (AID 1347096). Note: nearly all actives have a fitted effect of over 50% in size. In outline: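 Viability after 48 h compound treatment at 37C, 500-1,000 cells/well, read as ATP luminescence with CellTiter-Glo. Primary screens used 11-point (MIPE, 0.78 nM-46 µM) or 8-point (NPC, 0.59 nM-46 µM) final concentrations; follow-up screens used 11-point dilutions.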

The nature of test [9]: qHTS of pediatric cancer cell lines to identify multiple opportunities for drug repurposing: Primary screen for NB1643 cells (AID 1347099). Note: nearly all actives have a fitted effect of over 50% in size. In outline: as §2
The nature of test [10]: qHTS of pediatric cancer cell lines to identify multiple opportunities for drug repurposing: Primary screen for DAOY cells (AID 1347090). Note: series mostly up to about 46 µM; nearly all actives have a fitted effect of over 55% in size. In outline: as §1

Records with an inconclusive call do not appear. The source made the active and inactive calls. Calls come from the whole dose curve; as a rule, active = well fitted curve in the direction sought with a large enough effect; inconclusive = small, poorly fitted or top-dose-only effect, or another doubt; inactive = no such curve, though single readings can be large; an effect the other way counts as inactive or inconclusive.

Take `CCCCCCCCCCCCCCCC[N+](C)(C)CC`: the Potency in test [1] is 18.8 µM (active); in test [2], 1.06 µM (active); in test [3], 2.66 µM (active); in test [4] it was 13.8 µM (active); in [5], 13.3 µM (active); in test [6], 12.2 µM (active).
With `CN1[C@@H]2CC[C@H]1CC(OC(=O)c1c[nH]c3ccccc13)C2` (some centres not stated), the Potency result in test [1], in test [2], in [3], in test [4], in test [7] and in [8] was “inactive” each time. In addition, the Potency entry in test [5] and in test [9] was “inactive” in each case.
For the compound `CCCCOc1ccc(C(=O)CCN2CCCCC2)cc1`, the Potency entry in [10] and in [8] was “inactive” in each case. For the same compound, in test [5], the Potency is 23.7 µM (active).
Regarding `CC(=O)Oc1ccc(C(c2ccc(OC(C)=O)cc2)c2ccccn2)cc1`, the Potency entry in test [1], in test [2], in [4], in test [7], in [5] and in test [6] was “inactive” throughout. Moreover, in test [9], the Potency result is “inactive”.
Turning to `C=CCc1ccc(O)c(OC)c1`, the Potency result in test [1], in test [2], in test [3], in [4], in [7] and in test [8] was “inactive” in each case. For the same compound, the Potency result in [5], in test [6] and in test [9] was “inactive” each time.
Take `CC(C)(C(=O)c1cccnc1)c1cccnc1`: the Potency entry in test [1], in [2], in test [3], in test [4], in [7] and in [6] was “inactive” each time. For the same compound, the Potency entry in [9] is “inactive”.
For the compound `CCN(CC)C(=O)/C(C#N)=C/c1cc(O)c(O)c([N+](=O)[O-])c1`, the Potency entry in test [1], in [2], in test [3], in [5], in [6] and in [9] was “inactive” throughout.
Take `CC(C)(C)CC(C)(C)c1ccc(OCCOCC[N+](C)(C)Cc2ccccc2)cc1`: the Potency in test [1] is 21.1 µM (active); in test [2], 10.6 µM (active); in test [3], 5.96 µM (active); in test [4] it was 13.8 µM (active); in [5], 13.3 µM (active).
In the case of `Nc1nc2ncc(CNc3ccc(C(=O)N[C@@H](CCC(=O)O)C(=O)O)cc3)nc2c(=O)[nH]1`, the Potency entry in test [1], in [2], in test [3], in test [4], in test [7] and in [8] was “inactive” in each case. For the same compound, the Potency entry in test [5], in [6] and in test [9] was “inactive” throughout.
With `Cc1cccn2c(=O)c(-c3nnn[nH]3)cnc12`, the Potency entry in [1], in [3], in [4], in [7], in test [8] and in test [5] was “inactive” each time. Further, the Potency entry in test [6] and in test [9] was “inactive” throughout.
`CN(C)CCCOc1nn(Cc2ccccc2)c2ccccc12`: the Potency entry in [10], in test [5] and in [9] was “inactive” throughout. The Potency in [6] is 15.4 µM (active).
`CC(=O)OCC(=O)[C@@]1(O)[C@H](C)C[C@H]2[C@@H]3CCC4=CC(=O)C=C[C@]4(C)[C@@]3(F)[C@@H](O)C[C@@]21C`: the Potency entry in test [1], in test [2], in test [3], in test [4], in test [7] and in test [8] was “inactive” in each case. Further, the Potency entry in [5], in test [6] and in test [9] was “inactive” in each case.
Turning to `CCN(CC)CCNC(=O)COc1ccc(Cl)cc1`, the Potency entry in test [1], in test [2], in test [3], in [4], in [8] and in [5] was “inactive” each time. The Potency result in test [6] and in test [9] was “inactive” each time.
For `CCCCOc1cc(C(=O)NCCN(CC)CC)c2ccccc2n1`, the Potency entry in test [10], in test [7], in test [8] and in test [5] was “inactive” throughout.
Take `O=c1[nH]c(=O)n([C@H]2C[C@H](O)[C@@H](CO)O2)cc1C(F)(F)F`: the Potency entry in test [1], in [8], in test [5], in [6] and in [9] was “inactive” each time. For the same compound, the Potency in test [2] is 1.68 µM (active); in test [4], 0.55 µM (active).
Consider `COc1ccc(OC)c(C(O)CNC(=O)CN)c1` (configuration not stated), for which the Potency entry in test [1], in test [2], in test [3], in [4], in [7] and in [5] was “inactive” each time. The Potency entry in test [6] and in test [9] was “inactive” in each case.
Regarding `CC(=O)OCC(=O)[C@@]12N=C(C)O[C@@H]1C[C@H]1[C@@H]3CCC4=CC(=O)C=C[C@]4(C)[C@H]3[C@@H](O)C[C@@]12C`, the Potency result in test [1], in test [2], in test [3], in test [4], in [7] and in test [8] was “inactive” in each case. In addition, the Potency entry in test [5], in test [6] and in [9] was “inactive” throughout.
